TrxR1 inh: qHTS Assay for Inhibitors of Mammalian Selenoprotein Thioredoxin Reductase 1 (TrxR1): qHTS; Thioredoxin reductase 1, cytoplasmic (Rattus norvegicus), O89049; recombinant rTrxR1, NADPH fluorescence consumption, selenite substrate; Potency, µM (doses to about 114 µM), most hits filed as inhibitors; hit rate 1% among 390,000; further: nearly all actives have a fitted effect of over 65% in size
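Rat TrxR1 (90 nM in the dispensed reagent) was pre-reduced with 400 uM NADPH for 5 min at room temperature, then incubated with compound for 15 min. After 400 uM selenite was added, NADPH fluorescence (Ex 340/Em 450 nm) was followed for 8 min.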
TrxR1 substrate: qHTS Assay for Substrates of Mammalian Selenoprotein Thioredoxin Reductase 1 (TrxR1): qHTS. Thioredoxin reductase 1, cytoplasmic (Rattus norvegicus), O89049. purified TrxR1 substrate turnover, NADPH consumption readout. Potency, µM (top dose mostly 114 µM). hit rate 0.01% among 390,000. AID 588456, 2011; further: nearly all actives have a fitted effect of over 50% in size
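Rat TrxR1, dispensed at 90 nM, was prereduced with 400 uM NADPH (final) for 5 min at ~22 deg C, then incubated with compound 15 min before 400 uM selenite. A first-read NADPH fluorescence drop versus no-compound background flagged substrates.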
Mito fusion act: qHTS Assay for Small Molecule Inhibitors of Mitochondrial Division or Activators of Mitochondrial Fusion; S. cerevisiae fusion-defective mutant growth rescue, CellTiterGlo 48 h; hit rate 0.23% among 320,000; Potency, µM (series often up to 46.1 µM), actives largely listed as activators; further: nearly all actives have a fitted effect of over 45% in size
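Temperature-sensitive fusion-defective S. cerevisiae (e.g. fzo1-1, mgm1-5) were grown with compound in YPEG medium (3% ethanol, 3% glycerol) for 48 hours at 37C. Growth rescue was measured as viability by CellTiterGlo luminescence after 10 minutes at ambient.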
Nrf2 block: Nrf2 qHTS screen for inhibitors; Potency, µM (highest dose often 46 µM), most hits filed as inhibitors; hit rate 2.1% among 360,000; A549 ARE-Fluc reporter, luciferase luminescence, 18-24 h; further: nearly all actives have a fitted effect of over 60% in size
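Quantitative HTS in A549 cells stably bearing an antioxidant response element-firefly luciferase construct. Inhibition of Nrf2-driven transcription was scored by luminescence after 18-24 h of compound exposure at 37 °C.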
IDH1 R132H inh: qHTS for Inhibitors of mutant isocitrate dehydrogenase 1 (IDH1): qHTS | Potency, µM (highest dose often 76.6 µM), usual class: inhibitors | Isocitrate dehydrogenase [NADP] cytoplasmic (Homo sapiens), O75874 | hit rate 0.093% among 390,000 | IDH1-R132H enzyme, NADPH consumption, diaphorase/resazurin fluorescence; further: nearly all actives have a fitted effect of over 65% in size
Target sequence (O75874 whole entry R132H, stated change not applied): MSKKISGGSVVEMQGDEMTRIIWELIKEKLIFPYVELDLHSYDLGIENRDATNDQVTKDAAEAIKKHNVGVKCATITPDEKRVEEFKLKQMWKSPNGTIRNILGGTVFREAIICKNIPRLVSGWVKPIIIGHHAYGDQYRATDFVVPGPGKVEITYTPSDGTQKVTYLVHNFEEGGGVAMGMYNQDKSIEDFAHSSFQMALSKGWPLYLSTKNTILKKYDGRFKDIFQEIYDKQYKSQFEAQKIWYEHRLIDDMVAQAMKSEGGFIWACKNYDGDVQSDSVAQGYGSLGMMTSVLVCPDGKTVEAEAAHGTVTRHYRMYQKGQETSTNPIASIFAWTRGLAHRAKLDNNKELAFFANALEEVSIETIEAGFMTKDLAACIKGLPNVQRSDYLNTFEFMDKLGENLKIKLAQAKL
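IDH1-R132H (0.5 ug/mL) preincubated 30 min with compound, then NADPH (0.016 mM) and alpha-KG (2 mM) added; 80 min at RT, pH 7.5. Remaining NADPH coupled via diaphorase/resazurin to fluorescence (540/590 nm); concentration-response curves normalized to no-enzyme control.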
A549 viability: Nrf2 qHTS screen for inhibitors: counterscreen for cytotoxicity. A549 ARE-Fluc cells, CellTiter-Fluor viability, 18-24 h. Potency, µM (top dose mostly 46 µM), hits mostly inhibitors. hit rate 0.16% among 390,000
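Cytotoxicity counterscreen: CellTiter-Fluor fluorescence was measured in A549 ARE_Fluc cells after 18-24 h of compound exposure in a concentration series. The subsequent BugLite luminescent read reports ARE-luciferase activity.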
IDH1 autofl: qHTS for Inhibitors of mutant isocitrate dehydrogenase 1 (IDH1): Cherrypicks Autofluorescence Interference | AID 623980, 2012 | 750 tested, under 10 active | Resorufin detection reagent fluorescence interference, cell-free | shares compounds with IDH1 R132H inh | inhibition of signal, % at 51.2 µM
IDH1 WT: qHTS for Inhibitors of mutant isocitrate dehydrogenase 1 (IDH1): Cherrypicks in WT IDH1; shares compounds with IDH1 R132H inh; WT IDH1 enzyme, NADPH diaphorase/resazurin fluorescence; Potency, µM (highest dose often 115 µM), actives largely listed as inhibitors; hit rate 9% among 750; further: nearly all actives have a fitted effect of over 55% in size
Target sequence (O75874 whole entry, looked up): as the sequence (O75874 whole entry R132H, stated change not applied) above, with H132R counted along it
IDH1 R132H conf: qHTS for Inhibitors of mutant isocitrate dehydrogenase 1 (IDH1): Confirmation of Cherrypicks. shares compounds with IDH1 R132H inh. AID 624002, 2012. IDH1 R132H enzyme, NADPH diaphorase/resazurin fluorescence. hit rate 83% among 750. Potency, µM (top dose mostly 76.6 µM), most hits filed as inhibitors; further: nearly all actives have a fitted effect of over 50% in size
Numbers stand for hits; n = inactive; u = inconclusive; x = no result shown; [ ] = another dose, or the depositor's remark. An excerpt weighted towards active compounds, which were near 3.1% of everything screened. The call rests on the fitted dose curve; in most records, active means well fitted curve in the direction sought with a large enough effect; inconclusive means small, poorly fitted or top-dose-only effect, or another doubt; inactive means no such curve, though single readings can be large; an effect the other way counts as inactive or inconclusive.

SMILES | TrxR1 inh | TrxR1 substrate | Mito fusion act | Nrf2 block | IDH1 R132H inh | A549 viability | IDH1 autofl | IDH1 WT | IDH1 R132H conf
O=C(CCl)N1CCN(S(=O)(=O)c2ccc3ccccc3c2)CC1 | 8.91µM | n | n | n | 52.1µM | n | n | n | 20µM
Cc1c(C(=O)Oc2ccc(-c3cnc4ccccc4n3)cc2)cccc1[N+](=O)[O-] | n | n | n | u | u | n | n | n | 50.1µM
COc1ccc(C2c3c(n(C)c4ccccc34)C(=O)N2CC(=O)Nc2c(C)cc(C)cc2C)cc1 (stereo unspecified) | n | n | x | n | u | n | n | n | u
O=C1SC(Nc2ccccc2)C(=O)N1c1ccccc1 (stereo unspecified) | n | n | x | u | x | n | x | x | x
Cc1ccc(S(=O)(=O)N2CCN(c3nc(Nc4ccccc4O)nc4ccccc34)CC2)cc1 | n | n | x | x | x | x | x | x | x
CC(NC(=O)C1CCN(c2nc3ccccc3nc2C(F)(F)F)CC1)c1ccccc1 (stereo unspecified) | n | n | x | n | n | n | x | x | x
C=CCOc1ccc(Br)cc1/C=C1/SC(=Nc2ccc(C(=O)O)cc2)NC1=O | u | n | n | n | 52.1µM | n | n | 70.8µM | 28.2µM
O=C(NC1CCCCC1)C(c1cccs1)N(C(=O)c1ccccn1)c1ccccc1 (stereo unspecified) | n | n | n | n | u | n | n | n | u
O=S(=O)(Nc1c(Br)cc(Br)c2cccnc12)C1CC1 | u | n | x | n | x | n | x | x | x
CCCn1c(SCC#N)nc2c(c1=O)C1(CCCC1)Cc1ccccc1-2 | n | n | n | n | n | n | x | x | x
Cc1ccc(C(C(=O)NC2CCCCC2)N(Cc2ccco2)C(=O)Cc2c[nH]c3ccccc23)o1 (stereo unspecified) | n | n | u | u | u | n | n | n | 10µM
O=C(Cn1c(=O)n(-c2ccccc2)c(=O)c2ccc(C(=O)NCc3ccc4c(c3)OCO4)cc21)Nc1ccc(Br)cc1 | n | n | x | n | n | n | x | x | x
O=C(Nc1cccc(C(=O)NC2CC2)c1)c1ccc(Cl)c(S(=O)(=O)N2CCOCC2)c1 | n | n | n | n | n | n | x | x | x
CCc1cccc(C)c1Nc1c(-c2ccc(N(C)C)cc2)nc2cnccn12 | n | n | x | n[9.27 µM] | 32µM | n | n | n | 16µM
Fc1cccc(-c2cc3nc4c(c(N5CCC6(CC5)OCCO6)n3n2)CCCC4)c1 | n | n | n | n | n | n | x | x | x
CSC1=NC(=O)/C(=C/c2ccc(SC)cc2)S1 | n | n | n | u | 35.5µM | n | n | 70.8µM | 39.8µM
Cc1nn(-c2ccccc2)c2c1C(c1ccc(O)c(O)c1)N1C(=N2)C(Nc2ccccc2)=Nc2ccccc21 (stereo unspecified) | n | n | n | n | 29µM | n | n | n | 40µM
Cc1ccccc1C(=O)NC1CCN(Cc2ccccc2)CC1 | n | n | n | n | n | n | x | x | x
Cc1ccc(NC(=O)c2c(C)oc3ccc(O)c(CN4CCCC4)c23)c(C)c1 | n | n | x | n | n | n | x | x | x

From PubChem BioAssay
